# Test results reported in publication PMC4336329 (PLoS ONE, 2015).
# Out of some 310,000 compounds screened, about 14,000 (4.5%) showed an effect of 50% or more. Effects have a minus sign here. Only a selection was taken, and strong results are over-represented in it overall.
# Target: human ether-à-go-go-related gene (hERG) potassium channel (human, UniProt Q12809)
# Assay: primary screen, population patch clamp on CHO cells stably expressing hERG; higher = less effect of the substance
# 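Further: peak tail current of the secondary pulse compared with the same well before compound.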
# Sequence of human ether-à-go-go-related gene (hERG) potassium channel (Q12809 whole entry, looked up): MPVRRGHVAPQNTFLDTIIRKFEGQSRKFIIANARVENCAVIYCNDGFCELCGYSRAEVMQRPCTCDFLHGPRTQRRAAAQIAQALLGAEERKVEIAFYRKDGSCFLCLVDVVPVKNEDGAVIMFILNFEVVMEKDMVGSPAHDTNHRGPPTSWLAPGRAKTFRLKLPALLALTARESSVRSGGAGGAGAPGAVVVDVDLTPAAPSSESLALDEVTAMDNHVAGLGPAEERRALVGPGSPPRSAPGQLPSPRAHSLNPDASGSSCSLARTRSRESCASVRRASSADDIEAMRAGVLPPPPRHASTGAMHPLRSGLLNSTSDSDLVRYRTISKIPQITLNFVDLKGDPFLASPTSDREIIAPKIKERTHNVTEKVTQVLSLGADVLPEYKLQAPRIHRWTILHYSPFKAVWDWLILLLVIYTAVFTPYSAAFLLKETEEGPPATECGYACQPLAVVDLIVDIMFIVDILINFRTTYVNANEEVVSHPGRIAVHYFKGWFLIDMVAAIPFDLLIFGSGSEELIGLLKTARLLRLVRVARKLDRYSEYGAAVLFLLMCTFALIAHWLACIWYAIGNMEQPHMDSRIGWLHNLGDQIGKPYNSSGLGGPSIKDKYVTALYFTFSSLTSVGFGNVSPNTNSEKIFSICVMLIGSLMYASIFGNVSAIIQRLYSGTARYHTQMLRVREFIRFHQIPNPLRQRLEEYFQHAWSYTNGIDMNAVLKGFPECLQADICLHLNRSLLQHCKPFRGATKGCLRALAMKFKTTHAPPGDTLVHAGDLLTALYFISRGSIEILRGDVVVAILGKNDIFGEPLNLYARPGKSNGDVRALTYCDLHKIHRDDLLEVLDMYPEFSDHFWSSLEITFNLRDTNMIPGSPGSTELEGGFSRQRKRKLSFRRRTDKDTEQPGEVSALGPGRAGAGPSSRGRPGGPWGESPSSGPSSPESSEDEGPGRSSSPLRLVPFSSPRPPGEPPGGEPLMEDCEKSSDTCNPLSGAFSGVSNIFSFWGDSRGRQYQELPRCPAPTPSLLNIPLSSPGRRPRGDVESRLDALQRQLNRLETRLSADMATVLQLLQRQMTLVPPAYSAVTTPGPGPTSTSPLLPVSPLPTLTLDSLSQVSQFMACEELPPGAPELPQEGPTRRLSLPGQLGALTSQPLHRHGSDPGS
row,SMILES,"hERG current change (%, negative = inhibition) at 10uM [%]"
1,Cc1ccc2c(CN3CCN(C(=O)c4ccco4)CC3)cc(=O)oc2c1C,-48.6
2,COc1cc(/C=N/NC(=O)c2ccncc2)ccc1OC(=O)c1ccccc1Cl,-50.8
3,Cl.Nn1cnnc1N/N=C/c1ccc(Cl)c([N+](=O)[O-])c1,-26.6
4,COc1cc(NC(=O)C2CCCN(c3ncnc4c3nc3n4CCCCC3)C2)cc(OC)c1OC (stereo not shown),-6.46
5,Fc1cc(Br)ccc1NC(=S)Nc1cccnc1,0.43
6,CCCCn1c(N)c(N(CCOC)C(=O)C2CCN(S(=O)(=O)c3ccc(F)cc3)CC2)c(=O)[nH]c1=O,-1.06
7,COC(=O)C1=C(c2ccc(F)cc2OCc2ccccc2)C[C@@H]2CC[C@H]1N2C(=O)N1CCCCC1,-9.9
8,CCC(C)(C)c1ccc(O)cc1,6.62
9,Cc1cc(C)c(C)c(S(=O)(=O)N2CCC(C(=O)NCCCN3CCCC3=O)CC2)c1C,-70
10,Cc1noc(C)c1COC(=O)CN(C)S(=O)(=O)c1ccc(Cl)cc1,-14.4
11,Cc1ccc(Nc2nc3ccccc3n3cnnc23)cc1C,15.5
12,O=c1c2cc(NC(=S)NCc3ccccn3)ccc2nc2n1CCCCC2,-6.42
13,O=CN1CCN(C(=O)CN2C(=O)c3ccccc3C2=O)CC1,10.5
14,CN(C)S(=O)(=O)c1cccc(NC(=O)Cn2cnc3ccccc3c2=O)c1,8.28
15,c1ccc(CN2CCN(Cc3ccc4c(c3)OCCO4)CC2)cc1,-10.6
16,Cc1cccc(OCC(=O)Nc2ccc(N3CCN(C(=O)c4ccco4)CC3)cc2)c1,-28.1
17,O=C(C1CCCN1S(=O)(=O)c1cccc2nsnc12)N1CCCCC1 (stereo not shown),11
18,O=C(O)COCC(=O)N1CCCN(c2nccc(C(F)(F)F)n2)CC1,17.7
19,FC(F)(F)c1cccc(N2CCN(Cc3cccnc3)CC2)c1,-8.03
20,CC(C)CNc1ncnc2c1sc1nc(N3CCOCC3)c3c(c12)CC(C)(C)OC3,-4.77
21,O=C1CCN(CCCc2ccccc2)CCN1[C@H](CO)c1ccccc1,-29.7
22,Cl.NS(=O)(=O)c1ccc(CCNCc2ccccc2OCc2ccc(F)cc2)cc1,-74.5
23,O=C(NCc1ccccc1)C(=O)Nc1cccc(C(=O)O)c1,4.16
24,Cc1cc(-c2nc(C)c(C(=O)NNS(=O)(=O)c3ccccc3)s2)no1,11.9
25,O=C(NCc1ccc(Cl)cc1)C1C2C=CC3(CN(Cc4cccnc4)C(=O)C13)O2 (stereo not shown),-7.1
26,c1ccc(CNc2nc(-c3ccccn3)nc3ccccc23)cc1,-43.5
27,CCc1nc(NCCCn2ccnc2)c2oc3ccccc3c2n1.Cl,-56.1
28,CCOC(=O)Cn1ncc2c(=O)oc3ccccc3c21,-0.743

row,SMILES,"hERG current change (%, negative = inhibition) at 10uM [%]"
1,CC(C)c1cccc(OCCCCN(C)C)c1.O=C(O)C(=O)O,-14.1
2,CC1Cc2ccccc2N1c1ncnc2c1nnn2Cc1ccccc1 (stereo not shown),-0.652
3,CC1CC(C)CN(C(=S)Nc2ccc(SC(F)F)cc2)C1 (stereo not shown),-51.8
4,CC(=O)Nc1ccc(NC(=O)COc2ccc3c(c2)CCC3)cc1,24.5
5,Cn1sc(NC(=O)c2ccc(Cl)cc2)nc1=O,7.93
6,Cc1ccc(C(OCC(O)CNC(CO)C(O)c2ccc([N+](=O)[O-])cc2)c2ccccc2)cc1 (stereo not shown),-22.4
7,COCC(C)NC(=O)CSc1nc2nn(-c3ccccc3)c(=O)c-2c2n1CCCCC2 (stereo not shown),8.5
8,CCOC(=O)C1(Cc2cccc(OC)c2)CCN(CCO)CC1,-54.3
9,COc1ccc(S(=O)(=O)N2CCOC2CNC(=O)C(=O)NCc2ccc3c(c2)OCO3)cc1 (stereo not shown),-25.6
10,Cc1ccc(S(=O)(=O)CCC(=O)NCc2ccc(Cl)cc2)cc1,-3.96
11,CCOc1ccc(CNCCc2ccc(S(N)(=O)=O)cc2)cc1.Cl,-70.1
12,O=C(CSc1nnc(-c2cccnc2)n1CCN1CCCCC1)Nc1cccc(Cl)c1,-79.8
13,Br.CN1CCN(CC(=O)c2cc(C(C)(C)C)c(O)c(C(C)(C)C)c2)CC1,-13.3
14,CCN1C(N(C)C)=NC[C@@H]1Cc1ccccc1,-1.57
15,COc1ccc(CC(=O)Nc2nc3ccccc3s2)cc1S(=O)(=O)N1CCOCC1,-65.9
16,COc1cccc(C2=NOC(C(=O)NCc3cccnc3)C2)c1 (stereo not shown),35.6
17,Cl.O=C(CCc1ccc(S(=O)(=O)N2CCOCC2)cc1)N1CCN(Cc2ccc3c(c2)OCO3)CC1,-34.3
18,O=C(c1ccc(-c2ccccc2Cl)o1)N1CCN(S(=O)(=O)c2cccs2)CC1,15.9
19,COCCC(=O)N1CCC(Oc2ccc(C(=O)NCCCC3CCCC3)cc2)CC1,-37.3
20,N#Cc1nc(-c2ccc(F)cc2)oc1NCCCn1ccnc1,-49.3
21,Cc1ccc(C(=O)Nc2cccc(C(F)(F)F)c2)cc1Nc1cnccn1,-38.4
22,O=C(NC1CC2CCCC(C1)N2Cc1ccccc1)C1CCCCC1 (stereo not shown),-25.2
23,Cc1ccc(C(=O)n2cnnc2N)cc1C,-0.0756
24,COc1ccc(CCNC(=O)c2ccc(Cl)c(S(=O)(=O)N3CCCC3)c2)cc1,-56.6
25,COc1cc(CC(=O)N2CCC(n3nccc3NC(=O)C3CC3)CC2)cc(OC)c1OC,12.8
26,CC1(C)Cc2c(C#N)c(NCCc3ccccc3)nc(-c3ccco3)c2CO1,12.5
27,Cc1cc(N2CCN(C3CCCCC3)CC2)n2nc(C)nc2n1,-57.7
